Active and inactive are the calls of the source. No rule for the calls is given here.
Potency is read from the fitted curve at half-maximal effect.

This experiment relates to HIV-1 nucleocapsid protein NCp7 (binding to TG oligonucleotide). The experiment can be described thus: HIV Nucleocapsid (AID 346).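 Also: potency is for inhibitors that block NC binding and lower polarization.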 The following applies: HIV-1 NC / fluorescein-TGTGTGTG probe, fluorescence polarization. As for the experimental part:
NCGC Assay Overview: HIV-1 nucleocapsid protein (HIV-1 NC) is a small (6.5 kDa) basic zinc-finger protein which participates in packaging of viral genomic RNA. The spacing and metal-chelating residues (3 Cys, 1 His) of the Cys-X2-Cys-X4-His-X4-Cys Zn fingers are conserved among all known retroviruses (J. Med. Chem. 1998, 41, 1371-1381). HIV-1 NC was assayed for its binding to the consensus sequence single-stranded 5'-TGTGTGTG. […] High salt was included to increase the stringency of binding and inhibitor screen. Reducing agents and zinc were present to stabilize the nucleocapsid zinc-finger protein.
NCGC Assay Protocol Summary: Buffer. Hepes pH 7.5, 250mM NaCl, 1uM ZnCl2. 0.004% polyethylene glycol 20000. TCEP (100 uM) and 2-Mercaptoethanol (5 mM), added fresh the day of the experiment. Reagents/Controls. 10 nM TG4xF only in columns 3 and 4 as negative control. 10 nM TG4xF/100 nM HIV-1 NC in columns 1, 2, 5-48. Titration of control compound NSC-13778 (from 20 mM, then 1:2) pin-transferred to column 2. Assay Steps. Two uL of reagents were dispensed to 1536-well Kalypsys black plates. The plates were centrifuged for 1 min at 1000 rpm. Compounds and controls (20 nL) were transferred via Kalypsys PinTool. The plates were incubated for 1 hr at room temperature, and then read on ViewLux (Perkin-Elmer). High-throughput CCD imager using fluorescein polarization filter set and 45 seconds exposure time.
`Cn1c(=O)c(-c2ccc(Cl)cc2)nc2cnc(Oc3cccc(Cl)c3)nc21`: the Potency was > 20 µM (inactive).

As for `O=C(Oc1ccccc1)N1CCC2(CC1)CCN(c1ncccn1)CC2`, the Potency is > 20 µM (inactive). The figure for `O=C(c1ccncc1)N1CCC2(CCCN(c3ccccc3)C2)CC1` is > 20 µM (inactive); for `COc1cccc(-c2cc(NCc3cccs3)ncn2)c1` it is > 20 µM (inactive). Consider `COc1cccc(-c2nccc(NCc3ccccc3)n2)c1`, for which the Potency is > 20 µM (inactive).

With `O=C(c1cnccn1)N1CCC2(CC1)CN(Cc1ccccc1)C2`, the Potency was > 20 µM (inactive). The figure for `c1ccc(C(c2ccccc2)N2CCCC3(CCNCC3)C2)cc1` is > 20 µM (inactive). Take `Cc1noc(C)c1-c1cc(N(C)Cc2ccco2)ncn1`: the Potency is > 20 µM (inactive). The figure for `CC(=O)N1CCC2(CCN(Cc3cc(C(F)(F)F)cc(C(F)(F)F)c3)CC2)CC1` is > 20 µM (inactive); for `O=C(Nc1cccc(F)c1)N1CCCC2(CCN(C(=O)c3cnccn3)CC2)C1` it is > 20 µM (inactive).

Take `COc1ccc(-c2nc3cnc(N4CCN(C)CC4)nc3n(C3CC3)c2=O)cc1`: the Potency is > 20 µM (inactive). The same measure for `CC(=O)N1CCC2(CCCN(Cc3ccccc3)C2)CC1`: > 20 µM (inactive); for `COc1ccc(Oc2ncc3ncc(=O)n(Cc4ccc(F)cc4)c3n2)cc1`: > 20 µM (inactive); for `CN1CCC2(CC1)CCN(C(=O)c1cc(C(F)(F)F)cc(C(F)(F)F)c1)CC2`: > 20 µM (inactive). The figure for `CN(Cc1ccco1)c1ncnc2ccc(-c3cccc(C#N)c3)cc12` is > 20 µM (inactive). The figure for `O=C(c1ccncc1)N1CCC[C@@]2(CCN(c3ccccn3)C2)C1` is > 20 µM (inactive); for `COc1ccc(NC(=O)N2CCC3(CC2)CCN(C(=O)c2cc(C(F)(F)F)cc(C(F)(F)F)c2)CC3)cc1` it is > 20 µM (inactive). In the case of `O=C(c1cccc(F)c1)N1CCC2(CC1)CN(c1ccccn1)C2`, the Potency was > 20 µM (inactive). As for `COc1ccc(CNc2cc(-c3ccccc3Cl)ncn2)c(OC)c1`, the Potency is > 20 µM (inactive).

As for `COc1cccc(Cn2c(=O)c(C)nc3cnc(N4CCOCC4)nc32)c1`, the Potency was > 20 µM (inactive). The figure for `Cc1cccc(CNc2ncncc2-c2ccc3c(c2)OCO3)c1` is > 20 µM (inactive). Take `O=C(c1ccco1)N1CCC2(CC1)CN(Cc1cc(C(F)(F)F)cc(C(F)(F)F)c1)C2`: the Potency was > 20 µM (inactive). The figure for `Cc1noc(C)c1C(=O)N1CCC2(CCN(Cc3nccs3)CC2)CC1` is > 20 µM (inactive). The figure for `COc1ncc2nc(C)c(=O)n(C)c2n1` is > 20 µM (inactive). Take `c1ccc(CNc2ccnc(-c3ccoc3)n2)cc1`: the Potency is > 20 µM (inactive). The figure for `Cc1cccc(CNc2ncnc3ccc(-c4ccccc4CN(C)C)cc23)c1` is > 20 µM (inactive); for `O=C(c1ccncc1)N1CCC[C@@]2(CCN(c3ccncc3)C2)C1` it is > 20 µM (inactive); for `CC(C)CN1CCC2(CC1)CCN(C(=O)c1cccn1C)CC2` it is > 20 µM (inactive). With `CS(=O)(=O)N1CCC2(CC1)CN(Cc1ccc(C#N)cc1)C2`, the Potency is > 20 µM (inactive).

On to `COc1ccc(CNc2ccnc(-c3cccc(C#N)c3)n2)c(OC)c1`, for which the Potency is > 20 µM (inactive). The same measure for `Cn1cccc1C(=O)N1CCC[C@@]2(CCN(c3ccncc3)C2)C1`: > 20 µM (inactive); for `Cc1noc(C)c1C(=O)N1CCC2(CCCN(Cc3ccc(C#N)cc3)C2)CC1`: > 20 µM (inactive); for `CCNc1ncc2nc(C)c(=O)n(CCc3ccccc3)c2n1`: > 20 µM (inactive). In the case of `COC(=O)N1CCC2(CC1)CN(C(=O)Nc1ccccc1)C2`, the Potency is > 20 µM (inactive).

Turning to `COc1ncc2ncc(=O)n(CCc3ccccc3)c2n1`, the Potency was > 20 µM (inactive). The same measure for `N#Cc1ccc(CN2CCCC3(CCN(C(=O)c4ccco4)CC3)C2)cc1`: > 20 µM (inactive); for `COc1ccccc1CN1CCCC2(CCN(C(=O)c3csnn3)CC2)C1`: > 20 µM (inactive).

In the case of `COc1ccc2[nH]cc(CCNc3ncnc4ccc(-c5ccoc5)cc34)c2c1`, the Potency was > 20 µM (inactive). The figure for `O=c1c(CCc2ccccc2)nc2cnc(Oc3ccccc3)nc2n1C1CC1` is > 20 µM (inactive); for `O=c1cnc2cnc(Oc3cccc(Cl)c3)nc2n1Cc1ccc(F)cc1` it is > 20 µM (inactive).

The record behind these values is PubChem BioAssay (NCATS).
